The full list was thinned out, with the strongest signals kept by preference.
How the values were obtained:
Experiment in all cases: glycan array binding signal (z-score within array); higher = stronger binding
Settings in all cases: glycan notation: IUPAC condensed, linker removed
[1] = biological target: Fuc(a1-2)Gal(b1-3)GalNAc(b1-3)Gal
In short: (§1)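 From the Consortium for Functional Glycomics database, 3228 arrays were curated, keeping only those whose protein sequence was available. Binding is given as a within-array Z-score averaged across arrays sharing a protein sequence and across linkers. Negative Z-scores can be read as non-binding.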

[2] = biological target: Fuc(a1-2)Gal(b1-3)GlcNAc(b1-2)Man(a1-3)[Fuc(a1-2)Gal(b1-3)GlcNAc(b1-2)Man(a1-6)]Man(b1-4)GlcNAc(b1-4)[Fuc(a1-6)]GlcNAc
In short: as §1

[3] = biological target: Fuc(a1-2)Gal(b1-4)[Fuc(a1-3)]GlcNAc(b1-3)[Neu5Ac(a2-6)Gal(b1-4)GlcNAc(b1-6)]Gal(b1-4)Glc
In short: as §1

[4] = biological target: Fuc(a1-2)Gal6S(b1-4)Glc6S
In short: as §1

[5] = biological target: Fuc(a1-2)[Gal(a1-3)]Gal(b1-3)GlcNAc(b1-2)Man(a1-3)[Fuc(a1-2)[Gal(a1-3)]Gal(b1-3)GlcNAc(b1-2)Man(a1-6)]Man(b1-4)GlcNAc(b1-4)GlcNAc
In short: as §1

[6] = biological target: Fuc(a1-2)[Gal(a1-3)]Gal(b1-3)GlcNAc(b1-2)Man(a1-3)[Fuc(a1-2)[Gal(a1-3)]Gal(b1-3)GlcNAc(b1-2)Man(a1-6)]Man(b1-4)GlcNAc(b1-4)[Fuc(a1-6)]GlcNAc
In short: as §1

[7] = biological target: Fuc(a1-2)[Gal(a1-3)]Gal(b1-4)[Fuc(a1-3)]GlcNAc(b1-3)GalNAc
In short: as §1

[8] = biological target: Fuc(a1-2)[GalNAc(a1-3)]Gal(b1-4)Glc
In short: as §1

[9] = biological target: Fuc(a1-3)[Gal(b1-4)]GlcNAc
In short: as §1

[10] = biological target: Fuc(a1-3)[GalNAc(b1-4)]GlcNAc6S
In short: as §1

Fuc(b1-3)GlcNAc = biological target: Fuc(b1-3)GlcNAc
In short: as §1

[11] = biological target: Gal(a1-3)Gal(b1-4)GlcNAc(b1-3)GalNAc
In short: as §1

[12] = biological target: Gal(a1-3)Gal(b1-4)[Fuc(a1-3)]GlcNAc(b1-2)Man(a1-3)[Gal(a1-3)Gal(b1-4)[Fuc(a1-3)]GlcNAc(b1-2)Man(a1-6)]Man(b1-4)GlcNAc(b1-4)GlcNAc
In short: as §1

[13] = biological target: Gal(a1-4)Gal(b1-3)GlcNAc(b1-2)Man(a1-3)[Gal(a1-4)Gal(b1-3)GlcNAc(b1-2)Man(a1-6)]Man(b1-4)GlcNAc(b1-4)GlcNAc
In short: as §1

[14] = biological target: Gal(a1-4)Gal(b1-4)GlcNAc(b1-3)Gal(b1-4)Glc
In short: as §1

Gal(b1-3)Gal(b1-4)GlcNAc = biological target: Gal(b1-3)Gal(b1-4)GlcNAc
In short: as §1

Gal(b1-3)GalNAc(b1-3)Gal = biological target: Gal(b1-3)GalNAc(b1-3)Gal
In short: as §1

[15] = biological target: Gal(b1-3)GalNAc(b1-4)Gal(b1-4)Glc
In short: as §1

Gal(b1-3)GlcNAc(b1-2)Man = biological target: Gal(b1-3)GlcNAc(b1-2)Man
In short: as §1

[16] = biological target: Gal(b1-3)GlcNAc(b1-3)Gal(b1-4)GlcNAc(b1-2)[Gal(b1-3)GlcNAc(b1-3)Gal(b1-4)GlcNAc(b1-6)]Man(a1-6)[Gal(b1-3)GlcNAc(b1-3)Gal(b1-4)GlcNAc(b1-2)Man(a1-3)]Man(b1-4)GlcNAc(b1-4)[Fuc(a1-6)]GlcNAc
In short: as §1

[17] = biological target: Gal(b1-3)GlcNAc(b1-3)GalNAc
In short: as §1

[18] = biological target: Gal(b1-3)[Neu5Ac(b2-6)]GalNAc
In short: as §1

[19] = biological target: Gal(b1-4)GalNAc(b1-3)[Fuc(a1-2)]Gal(b1-4)GlcNAc
In short: as §1

Gal(b1-4)Glc6S = biological target: Gal(b1-4)Glc6S
In short: as §1

[20] = biological target: Gal(b1-4)GlcNAc(b1-2)[Gal(b1-4)GlcNAc(b1-4)]Man(a1-3)[Gal(b1-4)GlcNAc(b1-2)[Gal(b1-4)GlcNAc(b1-6)]Man(a1-6)]Man(b1-4)GlcNAc(b1-4)GlcNAc
In short: as §1

[21] = biological target: Gal(b1-4)GlcNAc(b1-3)Gal(b1-4)GlcNAc(b1-2)Man(a1-3)[Gal(b1-4)GlcNAc(b1-3)Gal(b1-4)GlcNAc(b1-2)Man(a1-6)]Man(b1-4)GlcNAc(b1-4)[Fuc(a1-6)]GlcNAc
In short: as §1

[22] = biological target: Gal(b1-4)GlcNAc(b1-3)Gal(b1-4)GlcNAc(b1-3)Gal(b1-4)GlcNAc(b1-3)Gal(b1-4)GlcNAc(b1-3)Gal(b1-4)GlcNAc(b1-2)[Gal(b1-4)GlcNAc(b1-3)Gal(b1-4)GlcNAc(b1-3)Gal(b1-4)GlcNAc(b1-3)Gal(b1-4)GlcNAc(b1-3)Gal(b1-4)GlcNAc(b1-6)]Man(a1-6)[Gal(b1-4)GlcNAc(b1-3)Gal(b1-4)GlcNAc(b1-3)Gal(b1-4)GlcNAc(b1-3)Gal(b1-4)GlcNAc(b1-3)Gal(b1-4)GlcNAc(b1-2)Man(a1-3)]Man(b1-4)GlcNAc(b1-4)[Fuc(a1-6)]GlcNAc
In short: as §1

[23] = biological target: Gal(b1-4)GlcNAc(b1-3)[Fuc(a1-3)GlcNAc(b1-6)]Gal(b1-4)Glc
In short: as §1

[24] = biological target: Gal(b1-4)GlcNAc(b1-6)Gal(b1-4)GlcNAc
In short: as §1

Gal3S(b1-4)Glc = biological target: Gal3S(b1-4)Glc
In short: as §1

B1: FimA-N3 (Actinomyces oris) (protein)
chain: MHHHHHHSSGVDLGTENLYFQSNAGLQGAQFQLYKAKNAYANTCSNEKEGAPIAINGQTTLTTDAQGAIDIKGLFISDSIDGADRDNQVNAMERCYVLVETKAPAGYVLPAGNGAATPVKVKAGEETTDN
[1]
  glycan array binding signal (z-score): 5.62
[2]
  glycan array binding signal (z-score): -0.196
[3]
  glycan array binding signal (z-score): -0.472
[4]
  glycan array binding signal (z-score): 0.307
[5]
  glycan array binding signal (z-score): -0.378
[6]
  glycan array binding signal (z-score): -0.364
[7]
  glycan array binding signal (z-score): 0.505
[8]
  glycan array binding signal (z-score): -0.493
[9]
  glycan array binding signal (z-score): -0.369
[10]
  glycan array binding signal (z-score): 4.08
Fuc(b1-3)GlcNAc
  glycan array binding signal (z-score): -0.128
[11]
  glycan array binding signal (z-score): 0.243
[12]
  glycan array binding signal (z-score): -0.667
[13]
  glycan array binding signal (z-score): -0.264
[14]
  glycan array binding signal (z-score): -0.388
Gal(b1-3)Gal(b1-4)GlcNAc
  glycan array binding signal (z-score): 0.999
Gal(b1-3)GalNAc(b1-3)Gal
  glycan array binding signal (z-score): -0.367
[15]
  glycan array binding signal (z-score): 3.23
Gal(b1-3)GlcNAc(b1-2)Man
  glycan array binding signal (z-score): -0.37
[16]
  glycan array binding signal (z-score): 2.94
[17]
  glycan array binding signal (z-score): -0.259
[18]
  glycan array binding signal (z-score): -0.563
[19]
  glycan array binding signal (z-score): -0.587
Gal(b1-4)Glc6S
  glycan array binding signal (z-score): -0.058
[20]
  glycan array binding signal (z-score): -0.618
[21]
  glycan array binding signal (z-score): -0.021
[22]
  glycan array binding signal (z-score): 4.26
[23]
  glycan array binding signal (z-score): -0.038
[24]
  glycan array binding signal (z-score): -0.237
Gal3S(b1-4)Glc
  glycan array binding signal (z-score): 0.681

From the supplement of paper PMC8728848
